# The supplement of paper PMC8728848
# This is one part of a sample in which the strongest signals are shown more often than they occur.
# B1: Thrombomodulin Lectin (Mus musculus) (protein)
# chain: LSALAKLQPTGSQCVEHECFALFQGPATFLDASQACQRLQGHLMTVRSSVAADVISLLLSQSSMDLGPWIGLQLPQGCDDPVHLGPLRGFQWVTGDNHTSYSRWARPNDQTAPLCGPLCVTVSTATEAAPGEPAWEEKPCETETQGFLCEFYFTASCRVDPIPVREDTKEEEGAGEPPVSPTPGSPTGPPSARPVLDEPRVPITQNPCPPLKECPPCAAPDLEGGPSVFIFPPKIKDVLMISLSPMVTCVVVDVSEDDPDVQISWFVNNVEVHTAQTQTHREDYNSTLRVVSALPIQHQDWMSGKAFACAVNNRALPSPIEKTISKPRGPVRAPQVYVLPPPAEEMTKKEFSLTCMITGFLPAEIAVDWTSNGRTEQNYKNTATVLDSDGSYFMYSKLRVQKSTWERGSLFACSVVHEGLHNHLTTKTISRSLGK
# What was measured:
# Experiment in all cases: glycan array binding signal (z-score within array); higher = stronger binding
# Settings in all cases: glycan notation: IUPAC condensed, linker removed
# [1] = target: Fuc(a1-2)Gal(b1-4)GlcNAc(b1-2)Man(a1-3)[Fuc(a1-2)Gal(b1-4)GlcNAc(b1-2)Man(a1-6)]Man(b1-4)GlcNAc(b1-4)GlcNAc
# Procedure, shortened: (§1)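 Negative Z-scores can be read as non-binding. The Z-score is calculated within each array and then averaged across arrays of one protein sequence at different concentrations or buffers and across linkers. Arrays, 3228 in all, were curated from the Consortium for Functional Glycomics database and kept only where the protein sequence was available.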
# [2] = target: Fuc(a1-2)Gal(b1-4)GlcNAc(b1-6)GalNAc
# Procedure, shortened: as §1
# Fuc(a1-2)Gal6S(b1-4)Glc = target: Fuc(a1-2)Gal6S(b1-4)Glc
# Procedure, shortened: as §1
# [3] = target: Fuc(a1-2)Gal6S(b1-4)Glc6S
# Procedure, shortened: as §1
# [4] = target: Fuc(a1-2)[Gal(a1-3)]Gal(b1-4)GlcNAc(b1-2)Man(a1-3)[Fuc(a1-2)[Gal(a1-3)]Gal(b1-4)GlcNAc(b1-2)Man(a1-6)]Man(b1-4)GlcNAc(b1-4)GlcNAc
# Procedure, shortened: as §1
# [5] = target: Fuc(a1-2)[Gal(a1-3)]Gal(b1-4)GlcNAc(b1-3)[Fuc(a1-2)[Gal(a1-3)]Gal(b1-4)GlcNAc(b1-6)]GalNAc
# Procedure, shortened: as §1
# [6] = target: Fuc(a1-2)[Gal(a1-3)]Gal(b1-4)GlcNAc(b1-6)GalNAc
# Procedure, shortened: as §1
# [7] = target: Fuc(a1-2)[Gal(a1-4)]Gal(b1-4)GlcNAc
# Procedure, shortened: as §1
# [8] = target: Fuc(a1-2)[GalNAc(a1-3)]Gal
# Procedure, shortened: as §1
# [9] = target: Fuc(a1-2)[GalNAc(a1-3)]Gal(b1-4)Glc
# Procedure, shortened: as §1
# [10] = target: Fuc(a1-3)[Gal3S(b1-4)]GlcNAc
# Procedure, shortened: as §1
# [11] = target: Fuc(a1-3)[GalNAc(b1-4)]GlcNAc
# Procedure, shortened: as §1
# Gal(a1-3)Gal(b1-4)Glc = target: Gal(a1-3)Gal(b1-4)Glc
# Procedure, shortened: as §1
# Gal(a1-3)GalNAc = target: Gal(a1-3)GalNAc
# Procedure, shortened: as §1
# [12] = target: Gal(a1-4)Gal(b1-4)GlcNAc(b1-3)Gal(b1-4)Glc
# Procedure, shortened: as §1
# Gal(b1-3)Gal = target: Gal(b1-3)Gal
# Procedure, shortened: as §1
# [13] = target: Gal(b1-3)[Fuc(a1-4)]GlcNAc(b1-6)GalNAc
# Procedure, shortened: as §1
# [14] = target: Gal(b1-4)GlcNAc(b1-2)Man(a1-3)[Gal(b1-4)GlcNAc(b1-2)Man(a1-6)][Gal(b1-4)GlcNAc(b1-4)]Man(b1-4)GlcNAc(b1-4)[Fuc(a1-6)]GlcNAc
# Procedure, shortened: as §1
# [15] = target: Gal(b1-4)GlcNAc(b1-2)[Gal(b1-4)GlcNAc(b1-4)]Man(a1-3)[Gal(b1-4)GlcNAc(b1-2)Man(a1-6)]Man(b1-4)GlcNAc(b1-4)GlcNAc
# Procedure, shortened: as §1
# [16] = target: Gal(b1-4)GlcNAc(b1-3)Gal(b1-4)GlcNAc(b1-2)Man(a1-3)[Gal(b1-4)GlcNAc(b1-3)Gal(b1-4)GlcNAc(b1-2)Man(a1-6)]Man(b1-4)GlcNAc(b1-4)[Fuc(a1-6)]GlcNAc
# Procedure, shortened: as §1
# Gal(b1-4)GlcNAc6P = target: Gal(b1-4)GlcNAc6P
# Procedure, shortened: as §1
# Gal6S(b1-4)Glc = target: Gal6S(b1-4)Glc
# Procedure, shortened: as §1
# GalNAc(b1-4)GlcNAc6S = target: GalNAc(b1-4)GlcNAc6S
# Procedure, shortened: as §1
# GlcA(b1-6)Gal = target: GlcA(b1-6)Gal
# Procedure, shortened: as §1
# [17] = target: GlcNAc(a1-3)Gal(b1-4)GlcNAc
# Procedure, shortened: as §1
# [18] = target: GlcNAc(a1-4)Gal(b1-4)GlcNAc(b1-3)Gal(b1-4)[Fuc(a1-3)]GlcNAc(b1-3)Gal(b1-4)[Fuc(a1-3)]GlcNAc
# Procedure, shortened: as §1
# [19] = target: GlcNAc(a1-6)Gal(b1-4)GlcNAc
# Procedure, shortened: as §1
# [20] = target: GlcNAc(b1-2)Man(a1-3)[GlcNAc(b1-2)Man(a1-6)]Man(b1-4)GlcNAc(b1-4)[Fuc(a1-6)]GlcNAc
# Procedure, shortened: as §1
# [21] = target: GlcNAc(b1-3)Gal(b1-4)GlcNAc(b1-3)Gal(b1-4)GlcNAc
# Procedure, shortened: as §1
# [22] = target: GlcNAc(b1-3)Gal(b1-4)GlcNAc(b1-3)Gal(b1-4)GlcNAc(b1-2)[GlcNAc(b1-3)Gal(b1-4)GlcNAc(b1-3)Gal(b1-4)GlcNAc(b1-6)]Man(a1-6)[GlcNAc(b1-3)Gal(b1-4)GlcNAc(b1-3)Gal(b1-4)GlcNAc(b1-2)Man(a1-3)]Man(b1-4)GlcNAc(b1-4)[Fuc(a1-6)]GlcNAc
# Procedure, shortened: as §1
# [23] = target: GlcNAc(b1-3)Gal(b1-4)GlcNAc(b1-3)Gal(b1-4)GlcNAc(b1-3)Gal(b1-4)GlcNAc(b1-3)Gal(b1-4)GlcNAc(b1-2)Man(a1-3)[GlcNAc(b1-3)Gal(b1-4)GlcNAc(b1-3)Gal(b1-4)GlcNAc(b1-3)Gal(b1-4)GlcNAc(b1-3)Gal(b1-4)GlcNAc(b1-2)Man(a1-6)]Man(b1-4)GlcNAc(b1-4)GlcNAc
# Procedure, shortened: as §1
# [24] = target: GlcNAc(b1-4)GlcNAc(b1-4)GlcNAc(b1-4)GlcNAc(b1-4)GlcNAc
# Procedure, shortened: as §1
# [25] = target: GlcNAc(b1-4)GlcNAc(b1-4)GlcNAc(b1-4)GlcNAc(b1-4)GlcNAc(b1-4)GlcNAc
# Procedure, shortened: as §1
# [26] = target: GlcNAc6S(b1-3)Gal(b1-4)GlcNAc
# Procedure, shortened: as §1
# [27] = target: Man(a1-2)Man(a1-2)Man(a1-3)Man
# Procedure, shortened: as §1
# [28] = target: Neu5Ac(a2-3)Gal(b1-3)GlcNAc(b1-2)[Neu5Ac(a2-3)Gal(b1-3)GlcNAc(b1-4)]Man(a1-6)[Neu5Ac(a2-3)Gal(b1-3)GlcNAc(b1-2)Man(a1-3)]Man(b1-4)GlcNAc(b1-4)GlcNAc
# Procedure, shortened: as §1
# [29] = target: Neu5Ac(a2-3)Gal(b1-3)GlcNAc(b1-3)Gal(b1-3)GlcNAc
# Procedure, shortened: as §1
# [30] = target: Neu5Ac(a2-3)Gal(b1-4)GlcNAc(b1-2)Man
# Procedure, shortened: as §1
# [31] = target: Neu5Ac(a2-3)[GalNAc(b1-4)]Gal(b1-4)GlcNAc(b1-3)GalNAc
# Procedure, shortened: as §1
# [32] = target: Neu5Ac(a2-6)Gal(b1-4)GlcNAc(b1-2)Man(a1-3)[Man(a1-6)]Man(b1-4)GlcNAc(b1-4)GlcNAc
# Procedure, shortened: as §1
# [33] = target: Neu5Ac(a2-6)Gal(b1-4)GlcNAc(b1-2)Man(a1-3)[Neu5Ac(a2-3)Gal(b1-4)GlcNAc(b1-2)Man(a1-6)]Man(b1-4)GlcNAc(b1-4)GlcNAc
# Procedure, shortened: as §1
# [34] = target: Neu5Ac(a2-6)Gal(b1-4)GlcNAc(b1-2)[Neu5Ac(a2-6)Gal(b1-4)GlcNAc(b1-6)]Man(a1-6)[Neu5Ac(a2-6)Gal(b1-4)GlcNAc(b1-2)Man(a1-3)][GlcNAc(b1-4)]Man(b1-4)GlcNAc(b1-4)GlcNAc
# Procedure, shortened: as §1
# [35] = target: Neu5Ac(a2-6)GalNAc(b1-4)GlcNAc
# Procedure, shortened: as §1
# [36] = target: Neu5Ac(a2-8)Neu5Ac(a2-3)Gal(b1-3)GalNAc(b1-4)[Neu5Ac(a2-3)]Gal(b1-4)Glc
# Procedure, shortened: as §1
# [37] = target: Neu5Ac(a2-8)Neu5Ac(a2-3)Gal(b1-3)GalNAc(b1-4)[Neu5Ac(a2-8)Neu5Ac(a2-3)]Gal(b1-4)Glc
# Procedure, shortened: as §1
# [38] = target: Neu5Ac(a2-8)Neu5Ac(a2-3)[Gal(b1-3)GalNAc(b1-4)]Gal(b1-4)Glc
# Procedure, shortened: as §1
# [39] = target: Neu5Ac(a2-8)Neu5Ac(a2-8)Neu5Ac(a2-3)Gal(b1-4)Glc
# Procedure, shortened: as §1
# Neu5Ac(b2-6)GalNAc = target: Neu5Ac(b2-6)GalNAc
# Procedure, shortened: as §1
# [40] = target: Neu5Gc(a2-3)Gal(b1-3)GlcNAc
# Procedure, shortened: as §1
binder,measurement,setting,value
B1,glycan array binding signal (z-score),[1],0.621
same,glycan array binding signal (z-score),[2],2.73
same,glycan array binding signal (z-score),Fuc(a1-2)Gal6S(b1-4)Glc,2.72
same,glycan array binding signal (z-score),[3],0.784
same,glycan array binding signal (z-score),[4],2.81
same,glycan array binding signal (z-score),[5],2.22
same,glycan array binding signal (z-score),[6],0.082
same,glycan array binding signal (z-score),[7],0.651
same,glycan array binding signal (z-score),[8],0.693
same,glycan array binding signal (z-score),[9],-0.508
same,glycan array binding signal (z-score),[10],-0.275
same,glycan array binding signal (z-score),[11],0.174
same,glycan array binding signal (z-score),Gal(a1-3)Gal(b1-4)Glc,0.642
same,glycan array binding signal (z-score),Gal(a1-3)GalNAc,-0.598
same,glycan array binding signal (z-score),[12],0.021
same,glycan array binding signal (z-score),Gal(b1-3)Gal,2.2
same,glycan array binding signal (z-score),[13],-0.03
same,glycan array binding signal (z-score),[14],0.267
same,glycan array binding signal (z-score),[15],2.75
same,glycan array binding signal (z-score),[16],1.18
same,glycan array binding signal (z-score),Gal(b1-4)GlcNAc6P,2.7
same,glycan array binding signal (z-score),Gal6S(b1-4)Glc,-1.09
same,glycan array binding signal (z-score),GalNAc(b1-4)GlcNAc6S,0.18
same,glycan array binding signal (z-score),GlcA(b1-6)Gal,1.32
same,glycan array binding signal (z-score),[17],-1.21
same,glycan array binding signal (z-score),[18],0.73
same,glycan array binding signal (z-score),[19],1.09
same,glycan array binding signal (z-score),[20],-0.281
same,glycan array binding signal (z-score),[21],-0.268
same,glycan array binding signal (z-score),[22],2.07
same,glycan array binding signal (z-score),[23],0.151
same,glycan array binding signal (z-score),[24],-1.3
same,glycan array binding signal (z-score),[25],1.17
same,glycan array binding signal (z-score),[26],0.319
same,glycan array binding signal (z-score),[27],-0.544
same,glycan array binding signal (z-score),[28],0.153
same,glycan array binding signal (z-score),[29],-1.59
same,glycan array binding signal (z-score),[30],-1.13
same,glycan array binding signal (z-score),[31],2.15
same,glycan array binding signal (z-score),[32],2.04
same,glycan array binding signal (z-score),[33],-0.553
same,glycan array binding signal (z-score),[34],0.307
same,glycan array binding signal (z-score),[35],-1.18
same,glycan array binding signal (z-score),[36],1.68
same,glycan array binding signal (z-score),[37],-0.913
same,glycan array binding signal (z-score),[38],0.046
same,glycan array binding signal (z-score),[39],3.06
same,glycan array binding signal (z-score),Neu5Ac(b2-6)GalNAc,1.37
same,glycan array binding signal (z-score),[40],-0.635
